USP28 block – human USP28 deubiquitinase inhibition; Q96RU2; purified USP28, Ub-rhodamine cleavage fluorescence, 30 min; inhibition, % at 25 µM; 3% of 47,000 active
USP17 block – human USP17-like deubiquitinase inhibition; A8MUK1; purified USP17, Ub-rhodamine cleavage fluorescence, 3 h; inhibition, % at 50 µM; 6.5% of 47,000 active; AID 1645855
USP30 inh – inhibitors of human USP30 deubiquitinase; Q70CQ3; 5.3% of 47,000 active; inhibition, % at 25 µM; purified USP30, Ub-rhodamine cleavage fluorescence
* = called active by the depositor; x = no result given. Sampled rows, rich in hits. Any-hit rate of the full collection: about 11%. Cut-off read from the data, not from the text of the source: active = inhibition above about 30%; inactive = the rest.

SMILES	USP28 block	USP17 block	USP30 inh
O=C(Cn1c(COc2ccccc2)nc2ccccc21)NCC1CCCO1 (configuration not stated)	13	16	24
O=C(OCC(=O)N1CCCc2ccccc21)c1ccc2c(c1)OCO2	13	3	13
Cc1cc(NC(=O)CCn2ccc(=O)[nH]c2=O)ccc1C(C)C	3	-1	1
CC(=O)Nc1c(-c2ccc3c(c2)OCO3)c(=O)c2ccccc2n1C	5	12	49*
CSc1cccc(NS(=O)(=O)c2c[nH]c(=O)[nH]c2=O)c1	-6	-14	-9
Cc1ccc(C(=O)NCC(=O)Nc2nc3ccccc3[nH]2)c(C)c1	13	57*	-22
CNC(=O)c1cc(C2CN(C(=O)c3cc4cc(F)ccc4[nH]3)CCO2)nc2ccccc12 (configuration not stated)	-24	7	-106
COc1cc(O)c2c(O)c3c(cc2c1)C[C@@]1(O)CC(=O)C(C(N)=O)=C(O)[C@@]1(O)C3=O	41*	30*	-120
O=C(NCc1cnc(C2CCCCO2)nc1)c1n[nH]c2c1CCC2 (configuration not stated)	9	15	12
Cc1c(C(=O)NCc2ccco2)oc2c1/C(=N\O)CCC2	15	31*	3
Cc1noc(-c2cccn(Cc3nc(-c4ccc(F)c(Cl)c4)no3)c2=O)n1	-90	-139	-339
Cc1nn(-c2ccc(F)cc2)cc1-c1noc(C(=O)NCc2ccco2)n1	6	5	3
O=C(O)c1ccccc1N(Cc1ccccc1)C(=O)COc1ccccc1	-6	9	-56
CS(=O)(=O)N(CC(=O)N1CC(=O)Nc2ccccc21)c1ccccc1	-6	-4	-7
CC(=O)N1CCCC2(CCN(C(=O)c3ccccc3-c3ccccc3)CC2)C1	10	-1	22
COc1cccc(-c2cc(CNC(=O)COc3ccc(F)cc3)no2)c1	12	3	35*
CCN(CC)c1ncnc2c1sc1nc(-c3ccccc3)c3c(c12)CCC3	-30	-36	-45
C[C@H](NC(=O)[C@H](Cc1ccccc1)NC(=O)N1CCn2c1nc1ccccc12)C(=O)O	17	17	15
COc1ccccc1NC(=O)Nc1ccc2nc(C)[nH]c2c1	-5	-18	-17
COc1cccc(C2C3=C(CC(c4ccc(Cl)cc4)CC3=O)Nc3ccccc3N2C(=O)c2ccccc2)c1 (configuration not stated)	-1	-7	20
Cc1nc(-c2ncc(C)[nH]2)cc(C2CCN(C(=O)C(C)(C)C)CC2)n1	6	2	15
CC(=O)Nc1ccc(S(=O)(=O)NCc2ccc(C(=O)NCCN3CCCCCC3)cc2)cc1	-6	35*	-123
Cc1c(C(=O)Nc2ccccn2)oc2c(Cl)cccc12	23	33*	48*
COc1ccccc1CC(=O)NC1CC2(CCOCC2)Oc2ccccc21 (configuration not stated)	6	11	9
Cc1ccc(CCNC(=O)C2CCCN(c3ncnc4onc(C)c34)C2)cc1 (configuration not stated)	5	-6	36*
SMILES	USP28 block	USP17 block	USP30 inh
COc1ccccc1NC(=O)c1coc(NC(=O)c2ccccc2)n1	-2	-12	-14
Cc1ccc(CNC(=O)c2cnn(-c3ccc(Cl)cc3)c2C2CCNCC2)cc1	-5	-22	-2
COc1ccc(OC)c(-n2c(SCC(=O)N3CCc4ccccc43)nnc2-c2cccc(S(=O)(=O)N(C)C)c2)c1	43*	48*	49*
Fc1ccccc1-c1nc(-c2ccncc2)ncc1-c1nnnn1-c1ccccc1	1	4	11
O=C(NC1CC1)c1ccc2c(=O)n(-c3ccc(F)cc3)cnc2c1	-20	20	-10
COc1cnc(SCc2ccc(Cl)cc2)[nH]c1=O	2	1	1
CCCn1c(CCC(=O)Nc2ccccc2C)nc2cc(S(=O)(=O)N3CCOCC3)ccc21	-2	-4	-7
O=C(NC1CCCCC1)C1(Cc2ccc(-c3ccncc3)cc2)CCOCC1	7	6	19
COc1cnc(CSc2ccccc2)cc1OCC(=O)Nc1ccc(F)cc1	9	29	43*
Cc1cc(NC(=O)C2(c3ccc(F)cc3)CCCC2)n(-c2nc3ccccc3[nH]2)n1	0	0	-5
Cn1c(=O)n(CC(=O)OCc2ccccc2)c(=O)c2c1nc1oc(C(C)(C)C)cn12	-12	-7	-24
COc1ccc(CNC(=O)CC(c2cccc(F)c2)n2cccc2)cc1 (configuration not stated)	19	13	35*
Cc1ccc(-c2cc(N3CCN(S(C)(=O)=O)CC3)ncn2)cc1	19	47*	47*
COc1ccc(Nc2nc(C(=O)NCc3ccc4c(c3)OCO4)cc3occc23)cc1	25	63*	-37

High-throughput results from PubChem.
